Source: PubChem
The entries come from a sample that favours hits as a whole.
RMI FANCM FP – disruptors of RMI1/RMI2 association with MM2 peptide – biochemical, fluorescence polarization, human, primary screen | RMI core complex with F-MM2 peptide; stronger effect = lower value | FP signal (polarization) at 33 µM | 70,000 compounds, 0.58% hits | AID 1159607, 2016; in the data active = FP signal below about 40
Numbers stand for hits; i = inactive; ! = not confirmed by another sample.

SMILES | RMI FANCM FP
O=C(CN1CCN(Cc2nc(-c3ccco3)cs2)CC1)N1CCOCC1 | i
CC1=C(Cl)C(O)=CC(=O)C12Oc1cc(O)c(Cl)c(C)c1C2=O (stereo not drawn) | 11
O=C(CCCN1C(=O)/C(=C2\SC(=S)N(CCCC(=O)Nc3cccc(C(=O)O)c3)C2=O)SC1=S)Nc1cccc(C(=O)O)c1 | i
O=C(Oc1ccccc1N1CCCCC1)c1ccco1 | i
CNN1C(=O)c2cccc3cccc(c23)C1=O | i
O=C(O)c1nccnc1C(=O)Nc1ccccc1 | i
O=C(O)c1nc2nccnc2cc1Br | 17
N[C@H](CO)C(=O)O | i
Cc1ccc2oc3nc(N)c(C#N)cc3c(=O)c2c1 | 5
O=c1c2scc(-c3ccccc3)c2ncn1Cc1cccc(Cl)c1 | i
CCOC(=O)c1nc(-c2ccc([N+](=O)[O-])o2)no1 | i
Cn1c(-c2c(N)n(Cc3ccco3)c3nc4ccccc4nc23)nc2ccccc21 | i
O=C(CCc1ccc(O)cc1)N/N=C\c1cc(Cl)cc(Cl)c1O | 37
O=C(c1ccno1)N1CCN(C2c3ccccc3-c3ccccc32)CC1 | -13!
CCN1CCN(Cc2c(O)ccc3c2O/C(=C\c2ccc(Cl)cc2Cl)C3=O)CC1 | i
CN(C)c1ccc(/C=C/C#N)cc1 | i
Nc1c(S(=O)(=O)c2cccs2)c2nc3ccccc3nc2n1Cc1ccco1 | 12
CCOC(=O)c1c(N)oc2c(-c3ccc(C)cc3)c3c(C(=O)OCC)c(N)oc3cc12 | 22
CNC(=O)[C@H]1O[C@@H](n2cnc3c(N)ncnc32)C(O)[C@H]1O (stereo partly drawn) | i
Cc1ccc(C(C)C)cc2c(C)ccc1-2 | i
Cc1ccc(/C=c2\sc3nc(=O)c(C)nn3c2=O)o1 | i
O=c1c2scc(-c3cccc(Cl)c3)c2ncn1Cc1cc(=O)n2ccccc2n1 | 16
O=C(NCC(c1ccco1)N1CCc2ccccc21)C(=O)Nc1ccc(F)c(Cl)c1 (stereo not drawn) | i
Nc1ccc(Cl)cc1-c1nc2ccccc2[nH]1 | i
COc1cccc(C(=O)Nc2ccc3c(c2)N(C(=O)C2CC2)CC3)c1OC | i
SMILES | RMI FANCM FP
COc1ccccc1N1CCN(C(=O)C(C)c2ccc(CC(C)C)cc2)CC1 (stereo not drawn) | i
CN1C(=O)c2cccc(NC(=O)c3cccc(Cl)c3)c2C1=O | i
CCOC(=O)c1c(NC(=O)c2ccc3ncsc3c2)sc2c1CCN(C(=O)OCC)C2 | -5
O=C(NCCn1ncccc1=O)c1ccccc1C(F)(F)F | i
Cc1nc(-n2nc(-c3ccco3)cc2NC(=O)c2ccc(Br)o2)[nH]c(=O)c1C | 39
O=S(=O)(N=C(Nc1ccc2ccccc2c1)c1ccccc1)c1ccc(Cl)cc1 | i
COc1ccc(-c2c(C#N)c(N)nc3c2CN(C)CC3)c(OC)c1OC | -4
C[C@]12CCC3c4ccc(OC(=O)CCC(=O)O)cc4CCC3C1CCC2=O (stereo partly drawn) | i
CSc1nccc(-c2sc(-c3ccc(Cl)cc3)nc2C)n1 | 32
CCOC(=O)[C@H](CCc1ccccc1)N[C@H]1CCc2ccccc2N(CC(=O)O)C1=O | i
Cc1ccc(NC(=S)NC(C)(C)C)c([N+](=O)[O-])c1 | i
COc1ccc(NC(=O)CSc2nc(NC(C)=O)c(NC(=O)c3ccc(F)cc3)c(=O)[nH]2)cc1 | i
Cc1ccccc1NC(=O)Cc1csc(SCC(=O)c2cccs2)n1 | i
C=CCN1C(=O)C(C)(C)COc2ccc(NC(=O)c3ccc(OCCCC)cc3)cc21 | i
Cc1ccc(-c2ccc(SCC(=O)NCc3ccco3)nn2)cc1 | i
CC(=O)c1cccc(NC(=O)CSc2nnc(-c3ccccc3Cl)n2-n2cccc2)c1 | i
COc1ccc(N=Nc2cc(C)c3cc(C(C)C)ccc(C)c2-3)cc1 | -11
CC(=O)c1sc(-c2ccc(Cl)cc2)cc1NC(=O)CSc1ccc(Cl)cc1 | i
CCN(Cc1ccccc1)S(=O)(=O)c1ccc(C(=O)Nc2cccc([N+](=O)[O-])c2)cc1 | i
COc1cn(CC(=O)NCc2ccc(C)cc2)c(CN2CCC(C)CC2)cc1=O | i
COc1ccc(-c2cc3ccc4c(c3oc2=O)CN(CC2CCCO2)CO4)cc1OC (stereo not drawn) | i
O=C(/C=C/c1ccco1)NC(=S)Nc1ccc(S(=O)(=O)N2CCc3ccccc32)cc1 | i
CO/N=C(/C(=O)NC1C(=O)N2C(C(=O)O)=C(COC(C)=O)CSC12)c1csc(N)n1 (stereo not drawn) | i
COc1cc(C)c(C)cc1S(=O)(=O)NCC(c1ccc(N(C)C)cc1)N1CCc2ccccc21 (stereo not drawn) | 19
Cc1ccc(CS(=O)(=O)NCC2CCN(C(C)C)CC2)cc1 | i
SMILES | RMI FANCM FP
CCOC(=O)N1CCc2c(sc(NC(=O)c3cccc(C)c3)c2C(N)=O)C1 | i
CC(C)(C)C(=O)N1CCc2ccc(NC(=O)c3ccccc3C(F)(F)F)cc21 | i
COC(=O)Cn1c(=NC(=O)c2ccc(OC)cc2)sc2cc(NC(C)=O)ccc21 | i
Cc1ncc(CO)c(/C=C2\Oc3cc(O)ccc3C2=O)c1O | i
Cc1sc2sc(-c3ccccc3)c(N)[n+]2c1C | i
COc1ccc(C)cc1S(=O)(=O)N1CCN(c2ccc(-c3ccncc3)nn2)CC1 | i
CCOC(=O)CCC(=O)NNC(=O)c1cccs1 | i
NC(=O)SCC(=NS(=O)(=O)c1ccc(Cl)cc1)Nc1cccc2ccccc12 | 30
Cn1c(SCc2ccc([N+](=O)[O-])cc2)nc2c(c1=O)SCC2 | i
COc1cc(/C=N\n2c(C)nc3c(ncn3-c3ccccc3)c2=O)cc(OC)c1OC | i
COc1cccc(CNC(=O)CSc2ncc(-c3ccc(F)cc3)o2)c1OC | i
Cc1ccc2nc(-c3ccc(OCC(=O)N=Nc4c(O)[nH]c5ccccc45)cc3)cc(-c3ccccc3)c2c1 | 20
O=C(c1cccs1)N1CCc2ccc(NS(=O)(=O)c3ccc(Cl)cc3)cc21 | i
COc1ccc(OC)c(S(=O)(=O)Nc2cc3c4c(c2)CCC(=O)N4CCC3)c1 | i
Cc1ccc2oc(=O)cc(CN3CCOCC3)c2c1 | i
CCS(=O)(=O)NCCc1cn2ccccc2n1 | i
COc1cc(C)c(C)cc1S(=O)(=O)NCC(c1ccsc1)N1CCc2ccccc2C1 (stereo not drawn) | i
COc1ccc(-c2noc(CSc3nc4ccsc4c(=O)n3C)n2)cc1 | i
O=C(Nc1cccc(-c2nc3ccccc3[nH]2)c1)c1ccc(Cl)cc1 | i
Cc1nn2c(N)csc2nc1=O | 19
CC1=C(CCC(=O)O)c2cc3nc(cc4[nH]c(cc5[nH]c(cc1n2)c(C)c5C(C)O)c(C)c4C(C)O)C(C)=C3CCC(=O)O (stereo not drawn) | 34
Cc1nc2ccc(NC(=O)COc3ccc(Cl)cc3Cl)cc2c(=O)n1-c1ccc(F)cc1 | i
O=C(Nc1ccc(Br)cc1)c1cnc2n(c1=O)CCS2 | i
CCCCCC(=O)N=Nc1c(O)[nH]c2ccc([N+](=O)[O-])cc12 | i
COc1ccccc1NC(=O)CCn1c(=S)[nH]c2ccccc2c1=O | i
SMILES | RMI FANCM FP
Cc1ncc(CO)c2c1Oc1[nH]c(-c3ccc(F)cc3)nc(=S)c1C2 | i
COc1ccccc1OCC(=O)Nc1cccc(C(=O)O)c1 | i
O=C(NCc1ccccn1)c1ccc(CSc2nc(-c3ccccc3)cs2)o1 | i
CNC(=O)Cc1csc(Nc2ccc(F)cc2)n1 | i
O=C(CCc1ccccc1)N/N=C\c1ccccc1 | i
O=C(Nc1nc2ccc(F)cc2s1)c1cc(-c2ccccc2)nc2ccccc12 | i
